PMC4336329 (PLoS ONE, 2015)
The campaign covered roughly 310,000 compounds. About 14,000 (4.5%) showed an effect of 50% or more. The effect is printed as a negative number. The sample as a whole holds a higher share of strong results than the screen did.

target: human ether-à-go-go-related gene (hERG) potassium channel (human, UniProt Q12809); assay: primary screen, population patch clamp on CHO cells stably expressing hERG; higher = less effect of the substance
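Further: peak tail current of the secondary pulse compared with the same well before compound.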

Sequence of human ether-à-go-go-related gene (hERG) potassium channel (Q12809 whole entry, looked up): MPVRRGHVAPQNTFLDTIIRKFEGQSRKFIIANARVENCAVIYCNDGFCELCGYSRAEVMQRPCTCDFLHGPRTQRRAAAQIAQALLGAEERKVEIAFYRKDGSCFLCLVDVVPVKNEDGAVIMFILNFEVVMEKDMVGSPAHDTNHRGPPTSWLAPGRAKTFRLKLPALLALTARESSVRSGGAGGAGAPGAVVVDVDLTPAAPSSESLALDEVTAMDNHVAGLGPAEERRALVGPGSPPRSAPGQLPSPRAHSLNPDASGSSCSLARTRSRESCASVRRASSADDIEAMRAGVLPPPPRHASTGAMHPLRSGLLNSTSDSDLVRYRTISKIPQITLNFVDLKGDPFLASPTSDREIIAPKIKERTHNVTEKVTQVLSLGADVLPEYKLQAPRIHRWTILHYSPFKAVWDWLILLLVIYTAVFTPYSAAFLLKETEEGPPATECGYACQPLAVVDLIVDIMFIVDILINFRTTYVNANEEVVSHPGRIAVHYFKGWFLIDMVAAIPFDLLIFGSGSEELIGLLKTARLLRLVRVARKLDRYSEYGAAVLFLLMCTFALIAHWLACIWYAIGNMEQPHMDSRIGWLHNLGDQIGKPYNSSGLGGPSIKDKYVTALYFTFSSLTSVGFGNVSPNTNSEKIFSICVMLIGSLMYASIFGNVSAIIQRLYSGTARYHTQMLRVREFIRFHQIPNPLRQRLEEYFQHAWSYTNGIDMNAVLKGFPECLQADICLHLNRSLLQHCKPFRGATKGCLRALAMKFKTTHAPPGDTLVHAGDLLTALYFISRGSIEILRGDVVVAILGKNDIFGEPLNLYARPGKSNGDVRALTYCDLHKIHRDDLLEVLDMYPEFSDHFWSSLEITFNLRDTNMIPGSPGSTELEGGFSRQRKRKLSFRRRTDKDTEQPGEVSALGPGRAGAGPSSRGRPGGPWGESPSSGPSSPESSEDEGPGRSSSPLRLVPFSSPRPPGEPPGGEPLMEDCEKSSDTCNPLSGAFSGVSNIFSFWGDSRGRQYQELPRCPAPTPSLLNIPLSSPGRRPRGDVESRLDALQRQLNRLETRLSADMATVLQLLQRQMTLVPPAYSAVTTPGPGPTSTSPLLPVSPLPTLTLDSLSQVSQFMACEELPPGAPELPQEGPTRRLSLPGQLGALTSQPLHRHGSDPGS

Structure (SMILES)	hERG current change (%, negative = inhibition) at 10uM
CN(Cc1ccccc1F)c1nc(-c2cccnc2)nc2ccccc12	3.92%
Cc1ccc(NC(=S)N(CCN2CCCCC2)Cc2ccco2)cc1Cl	-51.1%
COC(=O)CCC(=O)N(C)CC1CCCN(CCc2cccc(C(F)(F)F)c2)C1 (stereo not drawn)	-61.9%
Cc1c(C(=O)NCc2ccccc2CN2CCCC2)oc2ccc(F)cc12	-74%
CCCc1ccc(OCc2ccc(C(=O)O)o2)c(OC)c1	8.51%
CCN(CC)c1nc(N2CCOCC2)nc2ccccc12.Cl	-48.3%
COc1ccccc1CNCC(=O)Nc1ccc(N2CCOCC2)cc1.O=C(O)C(=O)O	1.57%
COc1ccc(C(C#N)c2ccc(Cl)nn2)cc1 (stereo not drawn)	-2.07%
Cc1ccc(S(=O)(=O)NCC(=O)OCC(=O)c2ccc(Cl)s2)cc1	1.12%
CCN(CC(=O)NCCc1ccc(S(N)(=O)=O)cc1)Cc1nc2cc(OC)c(OC)cc2c(=O)[nH]1	0.804%
CCc1ccc2[nH]c(=O)c(CN(CCN(CC)CC)C(=O)NC3CCCCC3)cc2c1	-66.6%
COc1ccccc1NC(=S)NNC(=O)c1ccccc1Br	-70.9%
CN(C)Cc1c(C(=O)N/N=C/CCc2ccccc2)nnn1-c1nonc1N	-31.1%
O=[N+]([O-])c1ccc(Sc2n[nH]c(-c3ccncc3)n2)nc1	14.4%
CC1CCN(CCc2nc3cc(NS(=O)(=O)c4ccc(F)cc4)ccc3n2C)CC1	-70.8%
CCCCCCn1c(CN2CCC(C)CC2)nc2c1c(=O)n(C)c(=O)n2C	-8.75%
Cc1cc(NC(=O)CSCC(=O)NCc2cccc(C(F)(F)F)c2)no1	-18.7%
Cc1c(C(=O)O)sc2c1c(=O)n(Cc1ccccc1)c(=O)n2C	23.2%
COc1ccc(-n2c(N)c(C(=O)NCc3ccco3)c3nc4ccccc4nc32)c(OC)c1	0.913%
CN(C)c1ccc(/C=N/NC(=O)c2ccc3c(c2)OCCO3)cc1	9.93%
CCC(=O)N=c1sc2c(OC)ccc(OC)c2n1C	11%
Cc1ccc(C(C)C)c(OCCOCCN2CCNCC2)c1.O=C(O)C(=O)O	-3.95%
O=C(CN1C(=O)NC2(CCCCCC2)C1=O)N1CCN(c2ccccc2)CC1	-2.9%

Structure (SMILES)	hERG current change (%, negative = inhibition) at 10uM
N#Cc1ccc(CN2C(=O)NC3(CCCCCC3)C2=O)cc1	-32.2%
CCN(CC(=O)NCc1ccc(F)cc1)C(=O)CCNS(=O)(=O)c1cccc(C)c1	-51.9%
COCCNc1oc(-c2ccco2)nc1S(=O)(=O)c1ccccc1	2.69%
O=C(Cn1[nH]c(=O)c2ccccc2c1=O)OCC(=O)N(Cc1ccccc1)Cc1ccccc1	4.4%
CC(=O)Nc1nc2ccccc2n1CCN1CCOCC1	0.217%
CCC/C=C1/CCCOC(C(=O)NCc2cc(C)n(C)n2)(C(F)(F)F)C1 (stereo not drawn)	5.48%
O=C(NCc1ccc2c(c1)OCO2)C1(S(=O)(=O)c2ccccc2)CC1	13.4%
O=C(Nc1c(C(=O)c2ccccc2)oc2ccccc12)c1cc(-c2ccccc2O)n[nH]1	9.34%
COc1ccc(SCCN2CC[C@@H](NC(=O)OCc3ccccc3)CCC2=O)cc1	-54.4%
CC(C)OC(=O)CCCNc1ccc([N+](=O)[O-])cc1[N+](=O)[O-]	-41.4%
COc1ccc(C(=O)Nc2ccc(Br)cn2)cc1S(=O)(=O)N1CCOCC1	-57.9%
CCOc1ccc(/C=C(\C#N)C(=O)NCC2CCCO2)cc1OCC (stereo not drawn)	-5.95%
Cc1noc(C)c1CSCC(=O)N(CCC(C)C)c1c(N)n(Cc2ccccc2)c(=O)[nH]c1=O	21.4%
CC1(C)COC(Nc2ccc(Cl)cc2)=N1	-35.8%
Cc1cccc(-c2nnc3n2N=C(c2ccccc2Br)CS3)c1	-14.4%
CN1CCN(C(=O)c2cnn(-c3ccccc3)c2NC(=O)c2ccccc2Br)CC1	3.72%
CCc1nnc(SCC(=O)Nc2ccccc2)n1CC1CCCO1 (stereo not drawn)	2.61%
OCCC1CN(Cc2cccc3nonc23)CCN1C1CCCCC1 (stereo not drawn)	-5.74%
Cc1ccc2nc(SCc3ccc([N+](=O)[O-])cc3)[nH]c2c1	-65.1%
Cc1noc(C)c1COc1ccc(C(=O)OCC(=O)NCCN2C(=O)CSC2=O)cc1	-8.06%
O=C(c1ccc([N+](=O)[O-])s1)N1CCc2ccccc2C1	13%
O=C(Nc1ccc(F)cc1)N(CCCN1CCOCC1)Cc1cc2cc3c(cc2[nH]c1=O)OCCO3	-25.1%
CCN(CC)S(=O)(=O)c1cccc(C(=O)Oc2cccnc2)c1	-8.07%

Structure (SMILES)	hERG current change (%, negative = inhibition) at 10uM
O=C(NC1C2CC3CC(C2)CC1C3)c1ccc2c(c1)OCO2 (stereo not drawn)	-5.92%
O=C(Oc1coc(CSc2ncccn2)cc1=O)c1ccccc1[N+](=O)[O-]	14.4%
CSc1nc2nc3c(c(=O)n2[nH]1)CN(Cc1ccccc1)CC3	-20.5%
CC(Sc1nc(-c2ccccc2)cc(C(F)(F)F)n1)C(=O)N1CCCCC1 (stereo not drawn)	-17.9%
Cc1[nH][nH]c(=O)c1C(c1ccc(O)c(Br)c1)c1c(C)[nH][nH]c1=O	4.34%
Cc1cc(C)n(CCn2nc(C)cc2C)n1	4.43%
O=C(c1ccccc1Cl)c1c(O)c2ccccc2oc1=O	-3.19%
O=C(CN1C(=O)NC2(CCCC2)C1=O)N1CCN(S(=O)(=O)c2cccc(F)c2)CC1	22.2%
CCOC(=O)CNC(=S)N(CCCN1CCN(C)CC1)Cc1cccs1	-43.5%
O=C(CSc1nnc(NC(=O)c2cccc(F)c2)s1)NC1CCCC1	13.9%
CCCCN(CC)C(=O)Cn1cnc2ccc(S(=O)(=O)N3CCC(C)CC3)cc2c1=O	-57%
Cc1cc(C(=O)N2CCN(C(=O)c3ccco3)CC2)ccc1[N+](=O)[O-]	-64.7%
Cc1cc(C)c(C(=O)N2CCCC(N3CCN(c4ccc(F)cc4)CC3)C2)o1 (stereo not drawn)	-73.6%
COc1ccc(OCC(N)=O)cc1	8.9%
Cc1cc(Br)ccc1OCCN1CC(C)OC(C)C1.O=C(O)C(=O)O (stereo not drawn)	-17.8%
Cc1nn2c(C(F)(F)F)c3c(nc2c1-c1ccccc1)CCC3	19.1%
Cc1cc(-c2ccccc2C(=O)O)on1	17.6%
O=C(COc1ccccc1Br)N1CCN(C(=O)c2cccs2)CC1	-32.2%
O=C(N/C(=C\c1cccc([N+](=O)[O-])c1)C(=O)N1CCOCC1)c1ccco1	14.9%
COc1ccc(N(C(=O)c2csnn2)C(C(=O)NC2CCCC2)c2ccccc2)cc1 (stereo not drawn)	-9.35%
CCOC(=O)c1ccc(NC(=S)N(CCCN2CCN(CC)CC2)Cc2cccs2)cc1	-69.1%
C=CCNc1nc2c(c(=O)[nH]c(=O)n2C)n1CCCCC	-12.1%
CCOC(=O)c1ccc(NC(=O)c2cc(C)nn2-c2ccccc2)cc1	-7.01%

Structure (SMILES)	hERG current change (%, negative = inhibition) at 10uM
COc1ccc(-c2c(S(=O)(=O)c3ccccc3)cnn2-c2ccccc2)cc1	-2.43%
NC(=O)C1(NC(=O)[C@@H]2CC3(CC(c4cccc(NC(=O)[C@@H]5CCC(=O)N5)c4)=NO3)CN2C(=O)c2ccccc2)CC1 (stereo partly drawn)	1.96%
Cc1ccccc1C(CC(=O)c1cccs1)C(C#N)C#N (stereo not drawn)	20.2%
Cc1cccc(-n2ncc(C#N)c2-n2cccc2)c1	-5.85%
Cc1ccccc1OCCCC(=O)Nc1ccc2c(c1)OCO2	5.46%
O=C(O)[C@H]1CCCC[C@H]1C(=O)Nc1ccc(Nc2ccccc2)cc1	4.15%
CCN(CC1CCCN(CCc2cccc(OC)c2)C1)C(=O)c1ccoc1 (stereo not drawn)	-70.7%
O=C(c1ccc(Cl)cc1Cl)N1CCC(C(=O)N2CCOCC2)CC1	9.99%
Cc1ccccc1C(=O)OC1CCN(C)CC1.Cl	6.06%
COc1cccc(SCC2(O)CCN(C(=O)c3ccc(Cl)cc3)CC2)c1	-69%
O=C(N/C(=C/c1ccccc1)C(=O)N1CCCCC1)c1ccccc1	29.9%
O=C(NC1CCN(C(=S)NCc2ccco2)CC1)NC12CC3CC(CC(C3)C1)C2	5.73%
C=CCNC(=O)c1cn(CC)c2cc(N3CCN(C(=O)c4ccco4)CC3)c(F)cc2c1=O	-63.6%
Cc1ccc2oc(=O)c3cnn(CC(=O)N(CCN(C)C)Cc4ccco4)c3c2c1	-25.7%
COC(=O)c1c(C)[nH]c(C(=O)COc2ccc3ccc(=O)oc3c2)c1C	11.5%
CC(=O)c1cc(C#N)c(Oc2cc(C)cc(C)c2)nc1C	-4.94%
CCCCN(Cc1nc2ccccc2c(=O)[nH]1)C(=O)CN1C(=O)NC2(CCCCC2)C1=O	-41.9%
CN1CCN(CCC(=O)N2c3ccccc3Sc3ccc(Cl)cc32)CC1	-48.9%
CSCCC(NS(=O)(=O)c1ccc(Cl)cc1)C(=O)OCc1c(Cl)cccc1Cl (stereo not drawn)	6.45%
CC(C)NC(=O)C1CCN(C(=O)C(C(=O)c2ccccc2)n2cc(Cl)ccc2=O)CC1 (stereo not drawn)	6.17%
O=C(C1CCCN(Cc2cccnc2)C1)N1CCCCC1.O=C(O)C(=O)O (stereo not drawn)	7.77%
